Reference: PubChem BioAssay (EPA / NIEHS)
Results filed as inconclusive are left out. Calls of active or inactive are those of the source. The calls were made as follows: active = hit-call score of the fitted dose curve at least 0.9, where 1 is the maximum; inconclusive = response in the unintended direction; inactive = score below 0.9.

assay: ACEA_ER_AUC_viability: ACEA Biosciences xCELLigence Real-Time Cell Analysis on Estrogen Receptor Agonism for Viability (AID 2283782);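 also: continuous compound exposure with impedance area under curve over 80 h; hit means loss of impedance signal meaning reduced cell growth or viability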
Method in brief: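 T-47D human breast cells in phenol red-free RPMI1640 with 10% charcoal-stripped FBS were dosed with an 8-point 1:4 dilution series from 100 uM top final concentration, in duplicate. Impedance-based growth was followed for 80 h; AUC analysed versus DMSO.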

SMILES | AC50 | outcome
C=CC(=O)OCC(C)OCC(C)OCC(C)OC(=O)C=C (centres undefined) | 21.3 µM (active) | 
Cc1cc(C)n(CO)n1 |  | inactive
CC(C)c1ccc2ncccc2c1 |  | inactive
Nc1ccc(C(=O)OCCCOC(=O)c2ccc(N)cc2)cc1 |  | inactive
C[Si](C)(C)N[Si](C)(C)C |  | inactive
C1CCSC1 |  | inactive
CCC(C)N (centres undefined) | 74.5 µM (active) | 
C=CC(=O)NCOCCCC |  | inactive
CC1CC(=O)CC(C)(C)C1 (centres undefined) |  | inactive
CCCCCCCCCCCCCCCCCCOS(=O)(=O)O | 75.4 µM (active) | 
CC(=O)OCCc1ccccc1 |  | inactive
C=Cc1cccc(C)c1 |  | inactive
CCCCCCCCCCCCCc1ccccc1 |  | inactive
CCCCCCO |  | inactive
Cc1c[nH]c(=O)[nH]c1=O | 68.6 µM (active) | 
CCCCNS(=O)(=O)c1ccccc1 |  | inactive
COC(=O)c1ccc(C(=O)OC)c(C(=O)OC)c1 | 69.6 µM (active) | 

SMILES | AC50 | outcome
CC(C)(O)Cc1ccccc1 | 27.5 µM (active) | 
CC(C)(C)C1CCC(=O)CC1 |  | inactive
COC(=O)CC(C)CCC=C(C)C (centres undefined) |  | inactive
CC(C)CCCCCOC(=O)CS |  | inactive
Oc1c(Cl)cc(Cl)c(Cl)c1Cl | 90.9 µM (active) | 
COc1nccnc1CC(C)C |  | inactive
O=C(Nc1ccccc1)c1cc(Cl)ccc1O | 82.1 µM (active) | 
CC(=O)/C=C/C1C(C)=CCCC1(C)C (centres undefined) |  | inactive
CC(C)COC(=O)CC(C(=O)OCC(C)C)S(=O)(=O)O (centres undefined) |  | inactive
COC(Cc1ccccc1)OC | 67 µM (active) | 
CCN(CC)c1cccc(C)c1 | 27.9 µM (active) | 
CC1(C)CC(O)CC(C)(C)N1[O] |  | inactive
O=C(Oc1ccccc1)c1ccccc1O |  | inactive
CC(CC(C)C)=NO |  | inactive
CC1=C(O)C(=O)C(C)O1 (centres undefined) | 66.8 µM (active) | 
CC(=O)CCC=C(C)C |  | inactive
CC1(C)CCC[C@]2(C)[C@H]3CC(=O)O[C@]3(C)CC[C@@H]12 |  | inactive
